Data on 15 sequences can be found in paper PMC11006913.

Test in all cases: PBM; 200 nM protein, PBS
Holding throughout (settings): dsDNA, one strand shown

Assay [1] deals with HOXD13 (Homo sapiens, UniProt P35453 263-343, T313R).
The target in assay [2] is HOXD13 (Homo sapiens, UniProt P35453 263-343).
For assay [3], the target named is HOXD13 (Homo sapiens, UniProt P35453 263-343, T313A).
A further assay has as its target T1, VENTX (Homo sapiens, UniProt O95231 78-163).
T1 sequence: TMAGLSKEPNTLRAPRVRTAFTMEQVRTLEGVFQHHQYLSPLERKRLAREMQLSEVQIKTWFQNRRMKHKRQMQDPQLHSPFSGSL

Assay [4] addresses HOXB9 (Homo sapiens, UniProt P17482 171-250, T197M).
In assay [5] the target is HOXB9 (Homo sapiens, UniProt P17482 171-250).
HOXB9 (Homo sapiens, UniProt P17482 171-250), sequence (P17482 171-250): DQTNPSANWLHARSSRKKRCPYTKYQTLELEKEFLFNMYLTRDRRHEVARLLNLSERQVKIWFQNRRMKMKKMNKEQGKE
Assay [6] concerns the target HOXB9 (Homo sapiens, UniProt P17482 171-250, R186Q).
Assay [7] addresses HOXB6 (Homo sapiens, UniProt P17509 132-218, K202E).
For assay [8], the target named is HOXB6 (Homo sapiens, UniProt P17509 132-218).
HOXB6 (Homo sapiens, UniProt P17509 132-218), sequence (P17509 132-218): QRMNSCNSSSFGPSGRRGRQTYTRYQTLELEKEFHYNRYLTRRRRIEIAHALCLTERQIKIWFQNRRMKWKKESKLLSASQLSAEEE
In assay [9] the target is HOXC9 (Homo sapiens, UniProt P31274 178-260, K195R).
HOXC9 (Homo sapiens, UniProt P31274 178-260, K195R), sequence (P31274 178-260 K195R): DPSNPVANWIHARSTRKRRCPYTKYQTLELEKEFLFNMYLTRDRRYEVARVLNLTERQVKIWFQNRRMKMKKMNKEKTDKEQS
Assay [10] has as its target HOXA7 (Homo sapiens, UniProt P31268 116-202).
Assay [11] has as its target HOXC9 (Homo sapiens, UniProt P31274 178-260).
Assay [12] has as its target HOXC9 (Homo sapiens, UniProt P31274 178-260, R193K).
For assay [13], the target named is HOXC10 (Homo sapiens, UniProt Q9NYD6 254-340, K271E).
HOXC10 (Homo sapiens, UniProt Q9NYD6 254-340, K271E), sequence (Q9NYD6 254-340 K271E): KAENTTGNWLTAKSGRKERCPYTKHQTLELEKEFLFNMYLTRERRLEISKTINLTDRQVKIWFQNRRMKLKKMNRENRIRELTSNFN
In assay [14] the target is HOXC9 (Homo sapiens, UniProt P31274 178-260, R222W).
HOXC9 (Homo sapiens, UniProt P31274 178-260, R222W), sequence (P31274 178-260 R222W): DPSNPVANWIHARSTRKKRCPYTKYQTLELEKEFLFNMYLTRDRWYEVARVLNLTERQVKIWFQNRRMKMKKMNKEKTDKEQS
Assay [15] deals with HOXA7 (Homo sapiens, UniProt P31268 116-202, W177C).
HOXA7 (Homo sapiens, UniProt P31268 116-202, W177C), sequence (P31268 116-202 W177C): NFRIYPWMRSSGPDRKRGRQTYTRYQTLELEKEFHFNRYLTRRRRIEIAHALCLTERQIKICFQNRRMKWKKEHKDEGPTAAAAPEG
The target of assay [16] is HOXC10 (Homo sapiens, UniProt Q9NYD6 254-340).
HOXC10 (Homo sapiens, UniProt Q9NYD6 254-340), sequence (Q9NYD6 254-340): as the sequence (Q9NYD6 254-340 K271E) above, with E18K counted along it

HOXB9 (Homo sapiens, UniProt P17482 171-250, R186Q), sequence (P17482 171-250 R186Q): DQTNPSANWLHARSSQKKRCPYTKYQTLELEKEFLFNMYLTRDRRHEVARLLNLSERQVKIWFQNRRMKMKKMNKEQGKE
HOXC9 (Homo sapiens, UniProt P31274 178-260), sequence (P31274 178-260): as the sequence (P31274 178-260 R222W) above, with W45R counted along it
HOXB9 (Homo sapiens, UniProt P17482 171-250, T197M), sequence (P17482 171-250 T197M): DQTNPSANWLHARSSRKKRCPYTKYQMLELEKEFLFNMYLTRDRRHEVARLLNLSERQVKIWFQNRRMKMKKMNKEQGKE
HOXC9 (Homo sapiens, UniProt P31274 178-260, R193K), sequence (P31274 178-260 R193K): as the sequence (P31274 178-260 R222W) above, with R16K, W45R counted along it
HOXB6 (Homo sapiens, UniProt P17509 132-218, K202E), sequence (P17509 132-218 K202E): as the sequence (P17509 132-218) above, with K71E counted along it
HOXD13 (Homo sapiens, UniProt P35453 263-343, T313R), sequence (P35453 263-343 T313R): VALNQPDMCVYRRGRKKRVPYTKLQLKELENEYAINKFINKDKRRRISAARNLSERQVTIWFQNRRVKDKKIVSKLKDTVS
HOXD13 (Homo sapiens, UniProt P35453 263-343, T313A), sequence (P35453 263-343 T313A): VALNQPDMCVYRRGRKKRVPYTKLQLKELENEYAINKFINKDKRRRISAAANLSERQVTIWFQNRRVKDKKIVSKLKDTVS
HOXA7 (Homo sapiens, UniProt P31268 116-202), sequence (P31268 116-202): as the sequence (P31268 116-202 W177C) above, with C62W counted along it
HOXD13 (Homo sapiens, UniProt P35453 263-343), sequence (P35453 263-343): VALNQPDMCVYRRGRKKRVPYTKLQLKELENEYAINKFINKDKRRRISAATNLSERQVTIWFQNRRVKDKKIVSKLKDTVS

As to GCCGCTCC, the binding signal in the assay with HOXD13 [1] was 9.38 upbm affinity estimate (log intensity, higher = more binding, comparable within an allelic series); in the assay with HOXD13 [2], 9.56 upbm affinity estimate (log intensity, higher = more binding, comparable within an allelic series); with HOXD13 [3], 9.61 upbm affinity estimate (log intensity, higher = more binding, comparable within an allelic series).
As for GCTAATGA, the binding signal with VENTX was 12.5 upbm affinity estimate (log intensity, higher = more binding, comparable within an allelic series).
Same read-out and setting: the result for ATCGATTA reads 12.6 upbm affinity estimate (log intensity, higher = more binding, comparable within an allelic series).
For CGGTTCCC, the binding signal in the assay with HOXB9 [4] was 8.58 upbm affinity estimate (log intensity, higher = more binding, comparable within an allelic series); in the assay with HOXB9 [5], 8.52 upbm affinity estimate (log intensity, higher = more binding, comparable within an allelic series); with HOXB9 [6], 8.49 upbm affinity estimate (log intensity, higher = more binding, comparable within an allelic series).
For the sequence ATCATTAG, the binding signal with VENTX is 12.5 upbm affinity estimate (log intensity, higher = more binding, comparable within an allelic series).
For the sequence GGAGCTCC, the binding signal with HOXB9 [4] is 8.62 upbm affinity estimate (log intensity, higher = more binding, comparable within an allelic series); with HOXB9 [5] it was 8.6 upbm affinity estimate (log intensity, higher = more binding, comparable within an allelic series); in the assay with HOXB9 [6], 8.62 upbm affinity estimate (log intensity, higher = more binding, comparable within an allelic series).
As to ATTATTAA, the binding signal was 10 upbm affinity estimate (log intensity, higher = more binding, comparable within an allelic series) with HOXB9 [4] and 10.1 upbm affinity estimate (log intensity, higher = more binding, comparable within an allelic series) in the assay with HOXB6 [7].
As to CCTACAGG, the binding signal is 8.54 upbm affinity estimate (log intensity, higher = more binding, comparable within an allelic series) with HOXB9 [4]; 9 upbm affinity estimate (log intensity, higher = more binding, comparable within an allelic series) with HOXB6 [7]; 8.25 upbm affinity estimate (log intensity, higher = more binding, comparable within an allelic series) with HOXB9 [5]; 8.25 upbm affinity estimate (log intensity, higher = more binding, comparable within an allelic series) with HOXB9 [6]; 8.98 upbm affinity estimate (log intensity, higher = more binding, comparable within an allelic series) with HOXB6 [8].
Consider ACCATTAA, for which the binding signal with HOXB9 [4] is 10.1 upbm affinity estimate (log intensity, higher = more binding, comparable within an allelic series); in the assay with HOXC9 [9], 12.7 upbm affinity estimate (log intensity, higher = more binding, comparable within an allelic series); with HOXA7 [10] it was 11.7 upbm affinity estimate (log intensity, higher = more binding, comparable within an allelic series); with HOXB6 [7], 10.1 upbm affinity estimate (log intensity, higher = more binding, comparable within an allelic series); with HOXB9 [5] it was 11.8 upbm affinity estimate (log intensity, higher = more binding, comparable within an allelic series); with HOXC9 [11] it was 12.7 upbm affinity estimate (log intensity, higher = more binding, comparable within an allelic series). Further, the binding signal in the assay with HOXC9 [12] is 12.6 upbm affinity estimate (log intensity, higher = more binding, comparable within an allelic series); in the assay with HOXC10 [13], 11.9 upbm affinity estimate (log intensity, higher = more binding, comparable within an allelic series); with HOXB9 [6] it was 11.6 upbm affinity estimate (log intensity, higher = more binding, comparable within an allelic series); in the assay with HOXC9 [14], 10.9 upbm affinity estimate (log intensity, higher = more binding, comparable within an allelic series); with HOXA7 [15], 8.92 upbm affinity estimate (log intensity, higher = more binding, comparable within an allelic series); in the assay with HOXB6 [8] it was 12 upbm affinity estimate (log intensity, higher = more binding, comparable within an allelic series).
Consider GTCATTAA, for which the binding signal in the assay with HOXB9 [4] was 10.4 upbm affinity estimate (log intensity, higher = more binding, comparable within an allelic series); with HOXC9 [9], 13.1 upbm affinity estimate (log intensity, higher = more binding, comparable within an allelic series); with VENTX, 12.6 upbm affinity estimate (log intensity, higher = more binding, comparable within an allelic series); with HOXA7 [10], 12.2 upbm affinity estimate (log intensity, higher = more binding, comparable within an allelic series); in the assay with HOXC10 [16], 12.6 upbm affinity estimate (log intensity, higher = more binding, comparable within an allelic series); in the assay with HOXB6 [7] it was 10.3 upbm affinity estimate (log intensity, higher = more binding, comparable within an allelic series). The binding signal with HOXB9 [5] is 12.5 upbm affinity estimate (log intensity, higher = more binding, comparable within an allelic series); in the assay with HOXC9 [11] it was 13.2 upbm affinity estimate (log intensity, higher = more binding, comparable within an allelic series); with HOXC9 [12], 13.1 upbm affinity estimate (log intensity, higher = more binding, comparable within an allelic series); with HOXC10 [13], 12.8 upbm affinity estimate (log intensity, higher = more binding, comparable within an allelic series); with HOXD13 [3] it was 11.6 upbm affinity estimate (log intensity, higher = more binding, comparable within an allelic series); in the assay with HOXB9 [6], 12.2 upbm affinity estimate (log intensity, higher = more binding, comparable within an allelic series). For the same sequence, the binding signal in the assay with HOXC9 [14] was 11 upbm affinity estimate (log intensity, higher = more binding, comparable within an allelic series); with HOXA7 [15], 8.94 upbm affinity estimate (log intensity, higher = more binding, comparable within an allelic series); with HOXB6 [8], 12.4 upbm affinity estimate (log intensity, higher = more binding, comparable within an allelic series).
CCATTAAG: the binding signal in the assay with VENTX is 12.3 upbm affinity estimate (log intensity, higher = more binding, comparable within an allelic series); with HOXA7 [10], 11.6 upbm affinity estimate (log intensity, higher = more binding, comparable within an allelic series); in the assay with HOXB6 [7] it was 9.89 upbm affinity estimate (log intensity, higher = more binding, comparable within an allelic series); with HOXA7 [15], 8.82 upbm affinity estimate (log intensity, higher = more binding, comparable within an allelic series); with HOXB6 [8], 12 upbm affinity estimate (log intensity, higher = more binding, comparable within an allelic series).
Turning to CTAATGAC, in the assay with VENTX, the binding signal was 12.5 upbm affinity estimate (log intensity, higher = more binding, comparable within an allelic series).
Turning to ATCATTAA, the binding signal was 10.3 upbm affinity estimate (log intensity, higher = more binding, comparable within an allelic series) with HOXB9 [4]; 12.8 upbm affinity estimate (log intensity, higher = more binding, comparable within an allelic series) with HOXC9 [9]; 11.7 upbm affinity estimate (log intensity, higher = more binding, comparable within an allelic series) with HOXA7 [10]; 12.4 upbm affinity estimate (log intensity, higher = more binding, comparable within an allelic series) with HOXC10 [16]; 10.2 upbm affinity estimate (log intensity, higher = more binding, comparable within an allelic series) with HOXB6 [7]; 12.1 upbm affinity estimate (log intensity, higher = more binding, comparable within an allelic series) in the assay with HOXB9 [5]. Moreover, the binding signal is 12.8 upbm affinity estimate (log intensity, higher = more binding, comparable within an allelic series) with HOXC9 [11]; 10.7 upbm affinity estimate (log intensity, higher = more binding, comparable within an allelic series) in the assay with HOXD13 [1]; 12.8 upbm affinity estimate (log intensity, higher = more binding, comparable within an allelic series) with HOXC9 [12]; 11.8 upbm affinity estimate (log intensity, higher = more binding, comparable within an allelic series) with HOXD13 [2]; 12.3 upbm affinity estimate (log intensity, higher = more binding, comparable within an allelic series) in the assay with HOXC10 [13]; 11.7 upbm affinity estimate (log intensity, higher = more binding, comparable within an allelic series) with HOXD13 [3]. In addition, the binding signal in the assay with HOXB9 [6] is 11.8 upbm affinity estimate (log intensity, higher = more binding, comparable within an allelic series); with HOXC9 [14] it was 11.1 upbm affinity estimate (log intensity, higher = more binding, comparable within an allelic series); with HOXA7 [15] it was 8.9 upbm affinity estimate (log intensity, higher = more binding, comparable within an allelic series); with HOXB6 [8] it was 12 upbm affinity estimate (log intensity, higher = more binding, comparable within an allelic series).
Regarding AGTCATTA, the binding signal in the assay with HOXA7 [10] was 11.5 upbm affinity estimate (log intensity, higher = more binding, comparable within an allelic series); in the assay with HOXB6 [7] it was 9.89 upbm affinity estimate (log intensity, higher = more binding, comparable within an allelic series); with HOXA7 [15], 8.85 upbm affinity estimate (log intensity, higher = more binding, comparable within an allelic series); with HOXB6 [8], 11.7 upbm affinity estimate (log intensity, higher = more binding, comparable within an allelic series).
With CGGGCTAG, the binding signal with HOXC9 [9] is 9.53 upbm affinity estimate (log intensity, higher = more binding, comparable within an allelic series); in the assay with VENTX it was 7.75 upbm affinity estimate (log intensity, higher = more binding, comparable within an allelic series); in the assay with HOXC9 [11], 9.6 upbm affinity estimate (log intensity, higher = more binding, comparable within an allelic series); with HOXD13 [1], 9.56 upbm affinity estimate (log intensity, higher = more binding, comparable within an allelic series); with HOXC9 [12] it was 9.51 upbm affinity estimate (log intensity, higher = more binding, comparable within an allelic series); with HOXD13 [2], 9.47 upbm affinity estimate (log intensity, higher = more binding, comparable within an allelic series). In addition, the binding signal with HOXD13 [3] is 9.73 upbm affinity estimate (log intensity, higher = more binding, comparable within an allelic series); with HOXC9 [14], 9.67 upbm affinity estimate (log intensity, higher = more binding, comparable within an allelic series).
